# G9a inh: G9a (human) methyltransferase inhibition. AID 504332. Potency, µM (series often up to 102 µM), for the others: top-dose activity, negative = inhibition, actives largely listed as inhibitors. 8.8% of 350,000 active. G9a H3K9 monomethylation, AlphaScreen, 2 h. Q96KQ7; also: % is scaled to controls: 0 for no effect and ±100 for the full control effect; nearly all actives have a fitted effect of over 75% in size
#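 Chemiluminescent proximity detection of H3K9 monomethylation, read after 10 min bead incubation in the dark. Reaction: 20 nM G9a, 500 nM biotin-H3K9 peptide, 20 uM SAM cofactor, 2 h, room temperature, following 15 min enzyme-compound preincubation.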
# GLS inhibitor: inhibitors of human glutaminase (GLS); O94925; GLS enzymatic activity, qHTS titration; Potency, µM (doses to about 45.5 µM), without a hit: at the highest dose activity change, negative = inhibition, most hits filed as inhibitors; 0.21% of 410,000 active; AID 624170; also: % is scaled to controls: 0 for no effect and ±100 for the full control effect
# Target sequence (O94925 whole entry, looked up): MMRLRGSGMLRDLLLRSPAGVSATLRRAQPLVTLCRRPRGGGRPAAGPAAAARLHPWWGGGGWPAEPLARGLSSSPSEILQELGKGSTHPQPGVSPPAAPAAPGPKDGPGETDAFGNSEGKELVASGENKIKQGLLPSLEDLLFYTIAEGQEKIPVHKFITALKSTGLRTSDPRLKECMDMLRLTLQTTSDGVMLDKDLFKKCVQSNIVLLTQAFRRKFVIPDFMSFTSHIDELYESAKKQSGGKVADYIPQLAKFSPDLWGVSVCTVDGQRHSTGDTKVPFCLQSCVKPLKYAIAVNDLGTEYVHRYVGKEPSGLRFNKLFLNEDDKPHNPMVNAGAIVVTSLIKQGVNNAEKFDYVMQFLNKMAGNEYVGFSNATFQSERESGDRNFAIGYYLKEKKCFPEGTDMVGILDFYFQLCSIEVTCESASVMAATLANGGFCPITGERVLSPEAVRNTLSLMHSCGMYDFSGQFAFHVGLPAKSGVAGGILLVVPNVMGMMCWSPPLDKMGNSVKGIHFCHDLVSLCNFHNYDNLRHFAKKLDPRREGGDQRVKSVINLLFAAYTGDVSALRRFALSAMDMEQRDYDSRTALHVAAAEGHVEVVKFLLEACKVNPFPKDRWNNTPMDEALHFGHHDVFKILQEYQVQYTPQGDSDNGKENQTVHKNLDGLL
#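 Assay buffer: 45 mM KH2PO4 pH 8.2, 0.02% Tween-20. hKGA acts on L-glutamine (1 mM solution added); product glutamate is reported by an oxidase/peroxidase Amplex Red coupling, with fluorescence taken at baseline and 30 min.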
# BAZ2B block: inhibitors of human BAZ2B bromodomain; Potency, µM (titrated, usually from 114 µM), inactives show at the top dose activity change, negative = inhibition, hits mostly inhibitors; AID 504333; AlphaScreen BAZ2B-H3K14Ac peptide displacement; Q9UIF8; 4.4% of 360,000 active; also: % is scaled to controls: 0 for no effect and ±100 for the full control effect; nearly all actives have a fitted effect of over 60% in size
#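 Compounds, titrated to a top concentration of 110 uM, were incubated 30 min at room temperature with preformed BAZ2B/acetyl-K14 H3 peptide complex (50 nM each). Proximity signal was measured by AlphaScreen after 20 min with beads.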
# JMJD2A Tudor: JMJD2A Tudor domain (human) inhibition; O75164; AlphaScreen JMJD2A-Tudor / H3K4me3 peptide binding; Potency, µM (doses to about 114 µM), inactives show top-dose activity change, negative = inhibition, usual class: inhibitors; 4.4% of 390,000 active; also: % is scaled to controls: 0 for no effect and ±100 for the full control effect; nearly all actives have a fitted effect of over 50% in size
# HP1b binding inh: inhibitors of HP1-beta chromodomain binding to methylated histone tails. P83916. AlphaScreen HP1-beta / biotin-H3K9me3 peptide binding. Potency, µM (top dose mostly 114 µM), without a hit: top-dose activity change, negative = inhibition, most hits filed as inhibitors. 0.56% of 390,000 active; also: nearly all actives have a fitted effect of over 70% in size
#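 Compound inhibition of the preformed complex between 50 nM HP1-beta and 50 nM biotinylated H3K9me3 peptide was read by AlphaScreen. Buffer was PBS pH 7.4 with 0.01% Tween-20. Incubations ran 30 min at room temperature, with 10 ug/mL donor/acceptor beads.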
# L3MBTL1 inh: blocks human L3MBTL1. AlphaScreen L3MBTL1–H3K9me1 peptide binding. 0.66% of 230,000 active. Potency, µM (top dose mostly 57.1 µM), for inactives: top-dose activity, negative = inhibition, usual class: inhibitors. Q9Y468. AID 485360; also: % is scaled to controls: 0 for no effect and ±100 for the full control effect; nearly all actives have a fitted effect of over 60% in size
#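 L3MBTL1 50 nM + b-AHA-H3(1-15)K9me1 75 nM, 30 min RT; compound added, 30 min RT; streptavidin donor/Ni-chelate acceptor beads 10 ug/mL each final, 30 min RT dark; AlphaScreen read.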
# An asterisk follows results filed as active; ? = inconclusive; · = no result given; [ ] = remark or other dose. This is a sample that favours compounds with a hit; in the whole collection about 10% have one here. Calls follow the shape of the dose curve; as a rule, active = well fitted curve in the direction sought with a large enough effect; inconclusive = small, poorly fitted or top-dose-only effect, or another doubt; inactive = no such curve, though single readings can be large; an effect the other way counts as inactive or inconclusive. Potency is read from the fitted curve at half-maximal effect.
SMILES,G9a inh,GLS inhibitor,BAZ2B block,JMJD2A Tudor,HP1b binding inh,L3MBTL1 inh
O=C1NC(=S)N(c2ccc(Cl)cc2)C(=O)/C1=C/N1CCN(C(=O)c2ccco2)CC1,50.1µM*,-28.5%,-38.9%,-8.3%,17.1%,0.6%
O=C1NC(=O)C(=Cc2c(Cl)cccc2Cl)C(=O)N1,·,-3.3%,·,-6.2%,47.2%,·
COc1cc2c(cc1OC)[C@@]13CCN4CC5=CCOC6CC(=O)N2C1[C@H]6[C@@H]5C[C@@H]43 (stereo partly drawn),-2.0%[2.33 µM],6.6%,·,·,·,·
Cn1c(O)c(C2=NNC(c3ccc(Cl)cc3)C2)c(=O)n(C)c1=O (stereo not drawn),·,1.0%,44.7µM*,-2.8%,30.4%,-16.4%
O=c1c2ccccc2nc(-c2ccccc2F)n1-c1ccccc1,·,-1.9%,-1.8%,-10.4%,20.9%,-3.3%
CCn1cc(C(=O)NCc2ccccc2)c2ccccc21,21.4%,3.5%,2.1%,-9.9%,10.4%,-9.1%
COCC(=O)N(c1c(C)cccc1C)C(C)C(=O)OC (stereo not drawn),3.5%[12.7 µM],-1.0%,·,·,·,·
CCCCC/C=C\C/C=C\C/C=C\C/C=C\CCCC(=O)NCc1ccoc1,14.1µM*,·,·,·,·,·
CC(C)C[C@H]1CN([C@@H](CC(C)C)CN2CCCC2CN2C(=S)NC[C@@H]2Cc2ccc(O)cc2)C(=S)N1CC1CCCCCC1 (stereo partly drawn),·,3.0%,·,?,36.3%,·
O=C1NC(=O)C(=Cc2ccc(OCCOc3ccc([N+](=O)[O-])cc3)cc2)C(=O)N1,22.4µM*,?,44.7µM*,50.1µM*,-4.2%,39.8µM*
CCCCCCn1c(O)c(C=Nc2ccccc2N2CCOCC2)c(=O)[nH]c1=S,-37.7%,-1.1%,-12.5%,-7.4%,59.3%,0.8%
CNC(=O)OCCc1nccn1C,7.1%[59 µM],4.5%,5.8%,-19.2%,13.1%,3.1%
COc1ccccc1CN1CCCC2(CCN(C(=O)Oc3ccccc3)CC2)C1,-5.0%[12.7 µM],·,·,·,·,·
NNc1ccccc1,30.7%[59 µM],-19.8%,·,·,·,·
CC(=O)OC1CCC23C(=O)OC45CCC(C6=CC(=O)OC6)C4(C)CCC2C5CCC3(O)C1 (stereo not drawn),-31.4%[2.33 µM],·,·,·,·,·
COc1ccc(NC(=O)C2C3CCC(O3)C2C(=O)O)c(OC)c1 (stereo not drawn),10µM*,8.6%,-15.7%,-35.6%,0.1%,1.9%
CNC(=O)OCc1n(C)cc[n+]1C,6.31µM*,9.9%,?,-3.4%,9.8%,9.4%
COc1ccc(P2(=O)Nc3ccccc3N2)cc1,?,50.4%,3.3%[57.1 µM],-17.8%,6.1%,-11.8%
CN1/C(=C\C=C\C2=[N+](C)c3ccc4ccccc4c3C2(C)C)C(C)(C)c2ccccc21,10µM*,·,4.47µM*,·,·,15.8µM*
CC(NS(=O)(=O)c1ccc(CCC(=O)N2CCN(C)CC2)cc1)c1ccccc1 (stereo not drawn),-18.8%[12.7 µM],4.4%,4.4%,-17.3%,23.8%,·
Cc1ccc(-n2c(C)cc(/C=C3/C(=O)NC(=O)N(Cc4ccco4)C3=O)c2C)cc1,?,8.5%,35.5µM*,?,-13.6%,?
CCCN1CCc2cccc3c2[C@H]1Cc1ccc(O)c(O)c1-3,1.68µM*,?,·,22.4µM*,15.8µM*,·
C[C@@H]1O[C@H](C[N+](C)(C)C)CS1,2µM*,·,·,·,·,·
O=C(O)CCCC[C@@H]1SC[C@@H]2NC(=O)N[C@@H]21,·,-2.6%,·,?,-72.2%,·

# Screening results (PubChem)
